Source: PubChem BioAssay (National Center for Advancing Translational Sciences (NCATS))
This is a sample that favours compounds with a hit; in the whole collection about 5.9% have one here.
RORg inh = qHTS for inhibitors of ROR gamma transcriptional activity. Nuclear receptor ROR-gamma (Mus musculus), P51450. Drosophila S2 Gal4-RORgamma UAS-luciferase reporter, 20 h. Potency, µM (titrated, usually from 53.6 µM), for the others: at the top dose activity change, negative = inhibition, actives largely listed as inhibitors. 310,000 compounds, 5.4% hits. AID 2551, 2010; also: potency is read from the fitted curve at half-maximal effect; nearly all actives have a fitted effect of over 60% in size
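Luminescence from a UAS-regulated Photinus luciferase reporter in stably transfected Drosophila Schneider cells is measured; decreased signal marks ROR gamma inhibition. Fusion expression is induced by 700 uM copper sulfate for 20 hr.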
FBPA coupling cs = qHTS Assay for Inhibitors of Fructose-1,6-bisphosphate Aldolase from Giardia Lamblia: Coupling assay counterscreen | coupling enzyme system counterscreen, AmpLite Red fluorescence | activity change, negative = inhibition, % at 58.2 µM, hits read low | 290,000 compounds, 0.67% hits | AID 2472, 2010; in the data active = activity change below about -30%
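First, compound is pin-transferred into glyceraldehyde-3-phosphate coupling-enzyme reagent at 57.5 uM final and held 10 min at RT. Next, substrate, coupling system and AmpLite Red are added. After 20 min RT, fluorescence (525/598 nm) is read.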
rTrxR1 inhibitor = qHTS Assay for Inhibitors of Mammalian Selenoprotein Thioredoxin Reductase 1 (TrxR1): qHTS; Thioredoxin reductase 1, cytoplasmic (Rattus norvegicus), O89049; AID 588453, 2011; 390,000 compounds, 1% hits; recombinant rTrxR1, NADPH fluorescence consumption, selenite substrate; Potency, µM (top dose mostly 114 µM), for inactives: at the top dose activity change, negative = inhibition, actives largely listed as inhibitors; also: potency is read from the fitted curve at half-maximal effect; nearly all actives have a fitted effect of over 65% in size
Target sequence (O89049 whole entry, looked up): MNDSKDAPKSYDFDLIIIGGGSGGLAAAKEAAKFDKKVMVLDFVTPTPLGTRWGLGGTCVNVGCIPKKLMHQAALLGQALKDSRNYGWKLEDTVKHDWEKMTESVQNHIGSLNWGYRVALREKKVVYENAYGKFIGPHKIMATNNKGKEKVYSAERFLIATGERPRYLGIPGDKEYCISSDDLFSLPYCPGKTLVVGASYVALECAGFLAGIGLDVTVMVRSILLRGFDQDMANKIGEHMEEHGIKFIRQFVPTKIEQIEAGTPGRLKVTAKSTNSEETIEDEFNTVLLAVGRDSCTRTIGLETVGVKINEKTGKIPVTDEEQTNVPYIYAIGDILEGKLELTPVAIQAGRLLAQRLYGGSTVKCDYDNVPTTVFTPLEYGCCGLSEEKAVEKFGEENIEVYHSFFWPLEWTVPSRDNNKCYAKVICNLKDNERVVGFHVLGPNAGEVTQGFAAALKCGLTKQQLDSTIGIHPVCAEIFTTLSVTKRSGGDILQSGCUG
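Rat TrxR1 (90 nM in the dispensed reagent) was pre-reduced with 400 uM NADPH for 5 min at room temperature, then incubated with compound for 15 min. After 400 uM selenite was added, NADPH fluorescence (Ex 340/Em 450 nm) was followed for 8 min.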
Gal4-VP16 FLuc = VP16 counterscreen qHTS for inhibitors of ROR gamma transcriptional activity | Potency, µM (highest dose often 53.6 µM), inactives show at the highest dose activity, negative = inhibition, usual class: inhibitors | Drosophila S2 Gal4-VP16 UAS-luciferase, luminescence, 20 h | 310,000 compounds, 3.5% hits;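 also: Gal4-VP16 expression switched on by copper sulfate through the metallothionein promoter; potency is read from the fitted curve at half-maximal effect; nearly all actives have a fitted effect of over 50% in size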
TrxR1 substrate = qHTS Assay for Substrates of Mammalian Selenoprotein Thioredoxin Reductase 1 (TrxR1): qHTS | purified TrxR1 substrate turnover, NADPH consumption readout | 390,000 compounds, 0.01% hits | Potency, µM (highest dose often 114 µM), without a hit: top-dose activity change, negative = substrate turnover | Thioredoxin reductase 1, cytoplasmic (Rattus norvegicus), O89049; also: potency is read from the fitted curve at half-maximal effect; nearly all actives have a fitted effect of over 50% in size
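Rat TrxR1, dispensed at 90 nM, was prereduced with 400 uM NADPH (final) for 5 min at ~22 deg C, then incubated with compound 15 min before 400 uM selenite. A first-read NADPH fluorescence drop versus no-compound background flagged substrates.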
GALK inh = qHTS Assay for Inhibitors of Human Galactokinase (GALK) | 270,000 compounds, 0.007% hits | Purified GALK, Kinase-Glo residual ATP luminescence | Potency, µM (doses to about 57.5 µM), without a hit: at the highest dose activity change, negative = inhibition, usual class: inhibitors | AID 1868, 2009 | P51570; also: potency is read from the fitted curve at half-maximal effect
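Luminescence from leftover ATP (Ultra-Glo luciferase/luciferin) served as read-out after a 1 h room-temperature reaction of 5 nM GALK with 35 uM ATP and 100 uM galactose.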
Active calls of the source: *; [ ] = dose if it differs, or a comment. Unless noted, calls follow the shape of the dose curve; as a rule, active = well fitted curve in the direction sought with a large enough effect; inconclusive = small, poorly fitted or top-dose-only effect, or another doubt; inactive = no such curve, though single readings can be large; an effect the other way counts as inactive or inconclusive. % is scaled to controls: 0 for no effect and ±100 for the full control effect.

How did COc1ccccc1-c1cn[nH]c1-c1ccc(OCc2ccc([N+](=O)[O-])cc2)cc1O do in these assays?
RORg inh: inconclusive; FBPA coupling cs: 6.9; rTrxR1 inhibitor: 11.5%; Gal4-VP16 FLuc: -21.1%; TrxR1 substrate: 2.3%; GALK inh: 4.9%

Results for Cc1cccc(-n2cc(-c3ccccc3)c3c(NC(C)C)ncnc32)c1 ?
rTrxR1 inhibitor: -16.4%[57.1 µM]; TrxR1 substrate: -5.2%[57.1 µM]

What do the screens show for `CSc1ccc(/C=C/c2ccc3cccc(O)c3n2)cc1`?
RORg inh: 4.47µM*; FBPA coupling cs: -13.3; rTrxR1 inhibitor: 17.5%[57.1 µM]; Gal4-VP16 FLuc: inconclusive; TrxR1 substrate: 7.4%[57.1 µM]; GALK inh: 1.3%

Results for O=C1NCCN1c1ncc([N+](=O)[O-])s1 ?
RORg inh: -3.7%[16.9 µM]; FBPA coupling cs: 1.9; rTrxR1 inhibitor: 5.6%; Gal4-VP16 FLuc: 1.3%[17 µM]; TrxR1 substrate: -2.3%

Results for COc1ccc(C(C)=O)cc1COC(=O)c1ccc(OCc2c(C)noc2C)cc1 ?
RORg inh: inconclusive; FBPA coupling cs: 0.7; rTrxR1 inhibitor: -11.7%; Gal4-VP16 FLuc: inconclusive; TrxR1 substrate: -1.3%; GALK inh: 2.6%

How did COC(CNC(=O)c1ccc2c(=O)n(Cc3ccc(Cl)cc3)c(=S)[nH]c2c1)OC do in these assays?
RORg inh: inconclusive; FBPA coupling cs: 2.2; rTrxR1 inhibitor: 22.8%; Gal4-VP16 FLuc: -29.4%; TrxR1 substrate: 5.8%

Results for CC(C)c1ccc(/C=N/Nc2ccc(C(=O)O)cc2)cc1 ?
RORg inh: inconclusive; FBPA coupling cs: 5.8; rTrxR1 inhibitor: -15.3%; Gal4-VP16 FLuc: 0.251µM*; TrxR1 substrate: -6.4%; GALK inh: 1.9%

How did Cc1ccc(C(C)NC(=S)NCc2ccc(F)cc2)c(C)c1 (configuration not stated) do in these assays?
RORg inh: 2.51µM*; FBPA coupling cs: -2.3; rTrxR1 inhibitor: -12.9%; Gal4-VP16 FLuc: 4.47µM*; TrxR1 substrate: -4.8%; GALK inh: -5.9%

How did CC1(c2ccc(OC(F)F)cc2)NC(=O)N(/N=C/c2c(O)ccc3ccccc23)C1=O (configuration not stated) do in these assays?
RORg inh: inconclusive; FBPA coupling cs: -12.2; rTrxR1 inhibitor: 7.7%; Gal4-VP16 FLuc: 14.1µM*; TrxR1 substrate: -2.7%; GALK inh: 0.3%

What do the screens show for `COc1ccc(NC(=O)CCS(=O)(=O)c2nc(-c3cccs3)cc(C(F)(F)F)n2)cc1`?
rTrxR1 inhibitor: 12.6µM*; TrxR1 substrate: 12.6%[2.29 µM]

What do the screens show for `COC(=O)/C=C1\N/C(=N\c2nc(C)cc(C)n2)N(c2ccc(C)c(C)c2)C1=O`?
RORg inh: 11.2µM*; FBPA coupling cs: 10.2; rTrxR1 inhibitor: -10.5%; Gal4-VP16 FLuc: inconclusive; TrxR1 substrate: -9.8%; GALK inh: 1.2%

How did N#CCCN(C(=O)COc1ccc(Br)cc1F)c1ccc(F)cc1 do in these assays?
RORg inh: 20.4%; FBPA coupling cs: 0.8; rTrxR1 inhibitor: 5.8%[11.4 µM]; Gal4-VP16 FLuc: -4.3%; TrxR1 substrate: 5.8%[11.4 µM]; GALK inh: 1.9%

What do the screens show for `CN=C1C([N+](=O)[O-])=CC=C2C1=NC1(CCCCC1)N2O`?
RORg inh: -5.3%; FBPA coupling cs: -45.5*; rTrxR1 inhibitor: -14.2%; Gal4-VP16 FLuc: -0.3%; TrxR1 substrate: -7.1%; GALK inh: 4.6%

Results for CCNC(=S)Nc1ccc(Cl)cc1Cl ?
RORg inh: 11.2µM*; FBPA coupling cs: 1.4; rTrxR1 inhibitor: -14.6%; Gal4-VP16 FLuc: -13.3%; TrxR1 substrate: -8.3%; GALK inh: 1.5%

What do the screens show for `CC(C)(C)c1nnc(N/N=C/c2ccccc2O)n(N)c1=O`?
RORg inh: 10µM*; FBPA coupling cs: -0.2; rTrxR1 inhibitor: -2.0%; Gal4-VP16 FLuc: 11.2µM*; TrxR1 substrate: -9.7%; GALK inh: -0.2%

How did Cc1cc(=O)[nH]c2c(C)cc(S(=O)(=O)N3CCOCC3)cc12 do in these assays?
rTrxR1 inhibitor: 21.1%; TrxR1 substrate: 9.0%

Results for CCOC(=O)c1sc(NC(=O)C(C)(C)C)cc1C ?
RORg inh: 23.3%; FBPA coupling cs: -3.8; rTrxR1 inhibitor: 10.3%; Gal4-VP16 FLuc: 0.5%; TrxR1 substrate: -1.2%; GALK inh: -3.3%

What do the screens show for `COc1ccc(CC2=CC(=O)c3ccccc3C2=O)cc1`?
RORg inh: 7.08µM*; FBPA coupling cs: -20.4; rTrxR1 inhibitor: -13.8%; Gal4-VP16 FLuc: 10µM*; TrxR1 substrate: -8.3%; GALK inh: -11.2%

Results for N#Cc1c2n(c3c(=O)[nH]cnc13)CCCC2 ?
RORg inh: -3.9%; FBPA coupling cs: 1.3; rTrxR1 inhibitor: 9.8%; Gal4-VP16 FLuc: -1.5%; TrxR1 substrate: 4.0%; GALK inh: 0.5%

Results for Cc1ccc(OCC(=O)NCC2(N3CCN(C)CC3)CCCCC2)cc1 ?
rTrxR1 inhibitor: 0.4%; TrxR1 substrate: 0.0%

What do the screens show for `S=C(NC12CC3CC(CC(C3)C1)C2)N1CCCC1`?
RORg inh: 14.1µM*; FBPA coupling cs: -1.5; rTrxR1 inhibitor: inconclusive; Gal4-VP16 FLuc: inconclusive; TrxR1 substrate: 3.7%; GALK inh: -0.4%

What do the screens show for `Cc1ccc(C(=O)N/C(=C/c2ccco2)C(=O)Nc2cccc(C)c2)cc1`?
RORg inh: 30.4%; FBPA coupling cs: -5.2; rTrxR1 inhibitor: -29.0%; Gal4-VP16 FLuc: 1.7%; TrxR1 substrate: -1.6%; GALK inh: -3.3%

Results for Cc1[nH]c(=S)c(C#N)c(C)c1CCC#N ?
RORg inh: 14.1µM*; FBPA coupling cs: -0.6; rTrxR1 inhibitor: inconclusive; Gal4-VP16 FLuc: -15.7%; TrxR1 substrate: -1.7%; GALK inh: -1.4%

How did Cc1nc2c(Br)cc(Br)cc2cc1O do in these assays?
RORg inh: 8.9%; FBPA coupling cs: 0.0; rTrxR1 inhibitor: -9.6%[57.1 µM]; Gal4-VP16 FLuc: -2.2%; TrxR1 substrate: -15.9%; GALK inh: -0.9%

Results for O=C(CCl)N=c1sccn1Cc1cccc2ccccc12 ?
RORg inh: inconclusive; FBPA coupling cs: 0.0; rTrxR1 inhibitor: inconclusive; Gal4-VP16 FLuc: inconclusive; TrxR1 substrate: 4.8%; GALK inh: 5.1%

How did COc1ccc(/C=N/NC(=O)c2cccnc2)cc1CN1CCCc2ccccc21 do in these assays?
RORg inh: 10µM*; FBPA coupling cs: 1.1; rTrxR1 inhibitor: 37.4%[57.1 µM]; Gal4-VP16 FLuc: -29.4%; TrxR1 substrate: 6.2%[57.1 µM]; GALK inh: 2.4%
